# In the library only some 7.3% were active in any assay of this set; here they are far more common.
# AmpC inh no detg – inhibitors of E. coli AmpC beta-lactamase without detergent | AID 485341 | hit rate 0.52% among 330,000 | Potency, µM (highest dose often 57.1 µM), without a hit: at the highest dose activity change, negative = inhibition, usual class: inhibitors | AmpC nitrocefin hydrolysis, absorbance 480 nm, 0.0001% Triton;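 further: potency means the concentration at half of the fitted maximal effect; plate controls were no compound for no effect and no enzyme for full effect; nearly all actives have a fitted effect of over 20% in size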
# Target sequence (P00811 whole entry, looked up): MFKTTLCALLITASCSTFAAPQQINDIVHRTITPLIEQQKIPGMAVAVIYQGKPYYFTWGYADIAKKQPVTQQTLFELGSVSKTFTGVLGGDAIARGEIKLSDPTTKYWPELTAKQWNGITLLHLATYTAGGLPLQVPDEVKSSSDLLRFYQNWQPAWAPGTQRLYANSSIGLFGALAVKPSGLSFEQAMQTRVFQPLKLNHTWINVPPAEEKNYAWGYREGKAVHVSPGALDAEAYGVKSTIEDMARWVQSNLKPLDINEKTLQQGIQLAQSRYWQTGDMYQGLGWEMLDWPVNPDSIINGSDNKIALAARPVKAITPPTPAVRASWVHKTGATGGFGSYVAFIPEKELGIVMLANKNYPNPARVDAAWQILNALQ
#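 20 mM phosphate pH 7.0 + 0.01% (detergent screen) or 0.0001% Triton X-100; 5.3 nM AmpC reagent; cpd preinc 15 min RT; nitrocefin (800 uM stock) to start; A480 q20 s × 4 min; Activity was normalised to no-enzyme and no-compound control wells.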
# FMDV inh – blocks foot and mouth disease virus | Potency, µM (doses to about 57.9 µM), inactives show at the top dose activity change, negative = inhibition, hits mostly inhibitors | FMDV antiviral cell-based qHTS | AID 1159524 | hit rate 1.2% among 410,000; calls by dose curve; tested in HEK293T cells; further: read-out not given here; potency means the concentration at half of the fitted maximal effect; nearly all actives have a fitted effect of over 45% in size
# HCMV inh – inhibitors of human cytomegalovirus; HFF cells, HCMV-luciferase reporter, 72 h; active compounds read low; activity change, negative = inhibition, % at 57.5 µM; hit rate 4.5% among 410,000; AID 1259415; in the data active means activity change below about -60%; inconclusive means no clear call, values can overlap the other calls; inactive means above about -39%
#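 Steps: HFFs plated, 16 h 37C; compounds added; HCMV-luciferase added to MOI 1 PFU/cell; 72 h 37C; OneGlo reagent, 5 min room temperature; luminescence read, normalized to controls.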
# HCV inh – inhibitors of hepatitis C virus infection; Huh7.5.1 HCVcc-Cre infection, luciferase reporter, 44 h; Potency, µM (top dose mostly 41.8 µM), inactives show at the top dose activity change, negative = inhibition, hits mostly inhibitors; hit rate 3.4% among 340,000; AID 651820; further: potency means the concentration at half of the fitted maximal effect
#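 Compounds are dispensed onto cells plated 4 h earlier at 1,000 per well, with HCVcc-Cre virus (about 0.5 moi) added next. Following 44 h of culture, luminescent signal is measured for 15 sec after 15 min with substrate at room temperature.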
# AmpC inh detg – blocks E. coli AmpC beta-lactamase in detergent assay; AID 485294; hit rate 0.041% among 370,000; AmpC hydrolysis of nitrocefin, absorbance 480 nm, 0.01% Triton; Potency, µM (highest dose often 114 µM), for inactives: at the highest dose activity change, negative = inhibition, actives largely listed as inhibitors; P00811;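 further: potency means the concentration at half of the fitted maximal effect; 0% = no-compound wells and -100% = no-enzyme wells; nearly all actives have a fitted effect of over 25% in size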
#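 20 mM phosphate pH 7.0 + 0.01% (detergent screen) or 0.0001% Triton X-100; 5.3 nM AmpC reagent; cpd preinc 15 min RT; nitrocefin (800 uM stock) to start; A480 q20 s × 4 min; Activity was normalised to no-enzyme and no-compound control wells.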
# Numbers without * were called inactive; ? = inconclusive; · = no result shown; + = active, no number; [ ] = remark or other dose. Unless noted, the call rests on the fitted dose curve; in most records, active means well fitted curve in the direction sought with a large enough effect; inconclusive means small, poorly fitted or top-dose-only effect, or another doubt; inactive means no such curve, though single readings can be large; an effect the other way counts as inactive or inconclusive. Unless noted, on the % scale 0 is the no-effect control and ±100 the full control effect.
SMILES,AmpC inh no detg,FMDV inh,HCMV inh,HCV inh,AmpC inh detg
O=C(c1ccc(NS(=O)(=O)c2ccc(F)cc2)cc1)N1CCC1,-5%,7%,-33,11%,-7%
CCCC(c1nnnn1CS(=O)(=O)c1ccc(C)cc1)N1CCC(C(N)=O)CC1 (stereo not drawn),46%,-6%,-28,17%,-14%
CCOc1ccc(N2CC(C(=O)Nc3ccc(F)cc3F)CC2=O)cc1 (stereo not drawn),15%,47%,-102*,9%,-3%
COC(=O)C[C@H]1C[C@H]2c3cc(NC(=O)Nc4ccc(C(F)(F)F)cc4)ccc3O[C@H]2[C@@H](CO)O1,·,?,-17,·,·
CCC(C)(C)n1nnnc1C(C(C)C)N(Cc1ccco1)Cc1cc2cc3c(cc2[nH]c1=O)OCO3 (stereo not drawn),-10%,?,68,22µM*,1%
O=C(c1nnnn1-c1ccc(Br)cc1)C1CC1,·,·,-26,·,·
CCCCn1c(N)c(N(Cc2ccccc2OC)C(=O)C(C)Oc2ccc(Br)cc2)c(=O)[nH]c1=O (stereo not drawn),·,-25%,-1,0%,·
CSCC[C@H](NC(=O)N1CCn2c1nc1ccccc12)C(=O)NC1CC1,42%,-8%,-14,2%,4%
CN(C)c1ccc(/C=C/C=C/c2sc3ccccc3[n+]2C)cc1,-15%,40µM*,-95*,?,4%
COc1ccc(C(=O)OCC(=O)N2CCN(C(=O)c3ccco3)CC2)c(OC)c1OC,·,0%,-102*,·,·
Cc1ccc(C)c(SCC(=O)OC/C(O)=C(\C#N)c2nc3ccccc3[nH]2)c1,-33%,-17%,-102*,24%,4%
Cc1ccc(N(C)S(=O)(=O)c2cccc(C(=O)Nc3nc4ccccc4[nH]3)c2)cc1,-23%,0%,-87*,11µM*,-14%
O=S(=O)(c1ccc(Cl)cc1Cl)n1ccnc1,·,-18%,2,·,-2%
OC(c1ccc(F)c(F)c1)c1ncc(-c2ccccc2F)[nH]1 (stereo not drawn),·,84%,18,·,·
CN1CCN(Cc2ccc(OCc3ccccc3)cc2)CC1,7%,29%,-10,5.6µM*,-11%
Cc1ccc(N=C2NC(=O)/C(=C/c3cccn3C)S2)c(C)c1,-2%,-3%,?,-27%,7%
COc1ccc(CCN2C(=O)c3[nH]nc(-c4ccccc4O)c3C2c2ccc(O)c(OC)c2)cc1 (stereo not drawn),·,-12%,-12,·,14%
Cc1ccc(CNC(=O)Cn2c(=O)n(Cc3ccc(F)cc3)c(=O)c3sc4ccccc4c32)cc1,·,0%,-65*,·,14%
COc1ccccc1-c1cc(N(C)Cc2ccco2)ncn1,·,-13%,·,·,·
C=CCc1c(C)nc(-c2ccccc2)nc1N/N=C(\C)c1ccccc1,28µM*,-4%,57,-20%,?
CC(=O)Nc1ccc(Oc2sc(C(=O)c3ccccc3)c(N)c2C#N)cc1,-26%,?,-88*,?,0%
CCOc1ccccc1NC(=O)CSc1nccn1-c1ccc(Cl)cc1,·,-8%,-72*,·,6%
Cc1ccc(SCCN2CCN(CCc3ccccc3)CCC2=O)cc1,173%,-5%,17,2.2µM*,0%
O=C1c2ccccc2C(=O)c2c1ncn2-c1ccccc1,-24%,-15%,-68*,?,?
Cc1cccc(NC(=O)CN2CCN(C(=O)CN3C(=O)NC4(CCCCC4C)C3=O)CC2)c1C (stereo not drawn),·,?,11,-23%,·
SMILES,AmpC inh no detg,FMDV inh,HCMV inh,HCV inh,AmpC inh detg
Cc1ccc(C(=O)NCCc2nnc3n2CCN(C(=O)c2ccnc(Cl)c2)CC3)cc1,·,1%,·,·,·
CCn1nc(C)c(CN2CCCCC2C(=O)Nc2ccc(Oc3cccnc3)cc2)c1C (stereo not drawn),48%,?,·,11µM*,1%
Cc1ccc(C)c(CSCc2nc3ccccc3[nH]2)c1,-41%,?,-73*,?,5%
Nc1cn(C2OC(CO)C(O)C2O)c(=O)[nH]c1=O (stereo not drawn),-16%,12%,-22,9%,-12%
O=C(Nc1ccc(C(=O)OC2CCCCC2)cc1)c1ccncc1,84%,-25%,-78*,?,-8%
Cc1ccc(S(=O)(=O)n2ccc3cccnc32)cc1,-27%,-3%,13,-1%,-13%
CC1=C(C(=O)Nc2cc(C(=O)N3CCN(c4cccc(C)c4C)CC3)ccc2C)SCCO1,56%,-9%,-37,11µM*,-6%
Cc1cccc(-n2nc(C)c(C(=O)Nc3cc(C)ccc3C)c2-n2cccc2)c1,·,?,?,·,-2%
Cn1nc(C(C)(C)C)cc1C(=O)N1CCCCC1c1cc(C(=O)NCc2ccc(F)cc2)no1 (stereo not drawn),·,?,-75*,·,·
CC(=O)c1ccc(Nc2nc(-c3sc(C)nc3C)cs2)cc1,·,25µM*,-29,·,·
O=C(NC(=S)Nc1ccc(CN2CCOCC2)cc1)c1ccc(-c2ccc(Cl)cc2)o1,-16%,?,-28,6%,-2%
Cc1ccc([N+](=O)[O-])cc1S(=O)(=O)NCCc1c(C)[nH]c2ccccc12,-29%,11%,-6,-11%,?
c1ccc2nc(OCCN3CC3)ccc2c1,33%,23%,-64*,?,2%
O=C(NC12CC3CC(CC(C3)C1)C2)c1ccc(-c2cccc(Cl)c2)o1,-7%,29%,-63*,?,-5%
COc1ccc(NS(=O)(=O)c2cc(NC(=O)c3ccncc3)ccc2N2CCOCC2)cc1,-49%,73%,-27,0%,-9%
COc1ccc(NC(=O)[C@H](C)NC(=O)[C@@H]2Cc3ccccc3CN2C(=O)OC(C)(C)C)cc1,101%,-7%,+,-14%,3%
Cc1ccc(S(=O)(=O)N2CCC(C(=O)NCc3ccccc3CN3CCCC3)CC2)cc1C,71%,-6%,8,?,-3%
COc1ccccc1C(=O)NCCC(=O)N1CC(C)OC(C)C1 (stereo not drawn),·,-11%,-8,14%,·
Cc1cccc(C(=O)NC(=S)NNC(=O)c2ccc(Cl)cc2)c1,-40%,?,-84*,?,?
Cc1nc2sccn2c1CN1Cc2ccccc2OC(c2ccccc2F)C1 (stereo not drawn),·,-20%,·,·,·
C[C@H]1CN([C@@H](C)CO)C(=O)CCCn2nncc2CO[C@@H]1CN(C)S(=O)(=O)c1cccs1,·,·,-9,·,·
CC(C)NC(=O)[C@@H]1C[C@@H](Sc2ccccn2)CN1C1CCN(C)CC1,·,-6%,·,·,·

# Compound activity from PubChem BioAssay.
